Most compounds without a hit are left out; they make up all but 10% or so of the library.
HP1b binding inh – inhibitors of HP1-beta chromodomain binding to methylated histone tails | P83916 | AlphaScreen HP1-beta / biotin-H3K9me3 peptide binding | Potency, µM (series often up to 114 µM), inactives show top-dose activity change, negative = inhibition, most hits filed as inhibitors | 0.56% of 390,000 active; also: nearly all actives have a fitted effect of over 70% in size
Target sequence (P83916 whole entry, looked up): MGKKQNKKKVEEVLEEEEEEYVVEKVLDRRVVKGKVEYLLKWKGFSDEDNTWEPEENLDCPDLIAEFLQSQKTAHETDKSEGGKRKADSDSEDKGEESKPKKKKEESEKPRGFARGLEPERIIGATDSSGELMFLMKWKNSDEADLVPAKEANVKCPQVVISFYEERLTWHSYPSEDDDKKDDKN
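Compound inhibition of the preformed complex between 50 nM HP1-beta and 50 nM biotinylated H3K9me3 peptide was read by AlphaScreen. Buffer was PBS pH 7.4 with 0.01% Tween-20. Incubations ran 30 min at room temperature, with 10 ug/mL donor/acceptor beads.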
G9a block – inhibitors of human histone lysine methyltransferase G9a; 8.8% of 350,000 active; G9a H3K9 monomethylation, AlphaScreen, 2 h; Q96KQ7; Potency, µM (highest dose often 102 µM), for inactives: at the top dose activity, negative = inhibition, actives largely listed as inhibitors; also: % is scaled to controls: 0 for no effect and ±100 for the full control effect; nearly all actives have a fitted effect of over 75% in size
Target sequence (Q96KQ7 913-1193 limits assumed): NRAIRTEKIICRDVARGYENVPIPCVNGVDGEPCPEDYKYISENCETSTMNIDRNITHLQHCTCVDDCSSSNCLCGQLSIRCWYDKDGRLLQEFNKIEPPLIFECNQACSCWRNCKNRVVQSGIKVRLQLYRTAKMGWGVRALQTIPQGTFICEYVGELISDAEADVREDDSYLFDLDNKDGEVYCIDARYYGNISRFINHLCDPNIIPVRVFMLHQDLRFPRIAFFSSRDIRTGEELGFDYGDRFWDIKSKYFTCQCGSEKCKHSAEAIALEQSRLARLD
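Methyltransferase reactions run at room temperature for 2 h (20 nM enzyme, 500 nM biotin-H3K9 peptide, 20 uM SAM) after a 15 min compound preincubation; product detected by AlphaScreen beads and anti-H3K9me1 antibody.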
JMJD2A Tudor inh – blocks the human JMJD2A Tudor domain. 4.4% of 390,000 active. Potency, µM (top dose mostly 114 µM), without a hit: at the top dose activity change, negative = inhibition, hits mostly inhibitors. AlphaScreen JMJD2A-Tudor / H3K4me3 peptide binding. O75164; also: % is scaled to controls: 0 for no effect and ±100 for the full control effect; nearly all actives have a fitted effect of over 50% in size
BAZ2B inh – blocks human BAZ2B; Potency, µM (top dose mostly 114 µM), for the others: at the highest dose activity change, negative = inhibition, most hits filed as inhibitors; 4.4% of 360,000 active; AlphaScreen BAZ2B-H3K14Ac peptide displacement; AID 504333; Q9UIF8; also: % is scaled to controls: 0 for no effect and ±100 for the full control effect; nearly all actives have a fitted effect of over 60% in size
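AlphaScreen luminescence quantifies BAZ2B engagement of H3K14Ac peptide; the protein and biotinylated peptide are both at 50 nM final, buffer PBS pH 7.4 with 0.01% Tween-20, all steps at room temperature.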
GLS inhibitor – glutaminase GLS (human) inhibition | Potency, µM (series often up to 45.5 µM), without a hit: top-dose activity change, negative = inhibition, usual class: inhibitors | 0.21% of 410,000 active | GLS enzymatic activity, qHTS titration | AID 624170; also: % is scaled to controls: 0 for no effect and ±100 for the full control effect
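Two-point fluorescence kinetic (t0, 30 min RT) for hKGA; glutamate detected via glutamate oxidase–HRP–Amplex Red. Substrate: 1 mM L-glutamine solution; buffer 45 mM KH2PO4, pH 8.2.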
* marks the source's active call; other numbers are inactive results; ? = inconclusive; · = not tested or not shown; ! = a repeat was not active; [ ] = dose if it differs, or a comment. Calls follow the shape of the dose curve; as a rule, active = well fitted curve in the direction sought with a large enough effect; inconclusive = small, poorly fitted or top-dose-only effect, or another doubt; inactive = no such curve, though single readings can be large; an effect the other way counts as inactive or inconclusive. Potency is read from the fitted curve at half-maximal effect.

SMILES	HP1b binding inh	G9a block	JMJD2A Tudor inh	BAZ2B inh	GLS inhibitor
O=[N+]([O-])c1ccccc1NCCOc1ccccc1	-38%	?	?	22µM*	0%
Cn1c(=O)c2c(nc(SCc3nn[nH]n3)n2Cc2ccccc2F)n(C)c1=O	55%	?	?	-9%	-6%
CNC(=O)CN1C(=O)NC(Cc2c[nH]c3ccccc23)C1=O (stereo not given)	25%	2%	-20%	-8%	15%
Cc1cc(C)cc(OC(C)C(=O)Nc2ccccc2C(=O)NCc2cccnc2)c1 (stereo not given)	27%	50µM*	-25%	-29%	-3%
Cc1nc2cc(NS(=O)(=O)c3c(C)c(C)cc(C)c3C)ccc2s1	-6%	11%[59 µM]	-19%	13%	8%
Cc1nn(-c2ccc(F)cc2)c(-n2cccc2)c1C(=O)NCCCN1CCN(c2cccc(Cl)c2)CC1	-8%	?	?	?	-2%
C/C1=C2/[N-]C(C(CC(N)=O)[C@@]2(C)CCC(=O)NCC(C)OP(=O)([O-])O[C@H]2[C@@H](O)[C@@H](n3cnc4cc(C)c(C)cc43)O[C@@H]2CO)[C@]2(C)N=C(/C(C)=C3N=C(/C=C4N=C1C(CCC(N)=O)C\4(C)C)[C@@H](CCC(N)=O)[C@]\3(C)CC(N)=O)[C@@H](CCC(N)=O)[C@]2(C)CC(N)=O.CC(=O)O.[Co] (stereo not given in full)	·	?	·	·	-14%
NC(Cc1ccc(O)c([N+](=O)[O-])c1)C(=O)O (stereo not given)	-5%	?	?	50µM*	4%
O=C(/C=C/c1ccccc1)C1=C(O)C(=O)N(CCO)C1c1ccccc1[N+](=O)[O-] (stereo not given)	-5%[57 µM]	45µM*	?	-31%	-2%
CCOC(=O)c1cc(-c2ccc(OC)cc2)n(CCC(=O)Nc2nc3ccc(OCC)cc3s2)c1C	39%	-31%[59 µM]	-14%	0%	0%
NC(=O)c1cc[n+](CC2=C(C(=O)[O-])N3C(=O)[C@@H](NC(=O)Cc4cccs4)[C@@H]3SC2)cc1	·	7.9µM*	·	·	-12%[20 µM]
CC1=NN(c2ccccc2)C(=O)C1c1ccccc1 (stereo not given)	-5%	-13%[59 µM]	-34%	-32%	20%
C#CCOCCOCCOCCNc1nc(N2CCN(C(=O)[C@H](CCCCN)n3cc([C@@H](N)C(C)CC)nn3)CC2)nc(N2CCN(C(=O)[C@H](CCCCN)n3cc([C@@H](N)CC(C)C)nn3)CC2)n1 (stereo not given in full)	23%	?	?	71µM*	-11%
CC(=O)c1cccc(-c2ccnc3c2CC(C(=O)Nc2cccc(Oc4ccccc4)c2)O3)c1 (stereo not given)	·	·	·	·	6%
CS/C(Nc1cc(Cl)ccc1Cl)=C(/C#N)C(=O)c1ccco1	-18%	14µM*	?	56µM*	-12%
Cc1ccc(C(=O)O)cc1NC(=S)NC(=O)c1ccc([N+](=O)[O-])cc1Cl	-5%	?	?	-24%	-5%
CN(Cc1ccccc1)c1nc2c(S(=O)(=O)c3ccccc3)nnn2c2ccsc12	50%	-15%[59 µM]	-10%	-10%	-6%
COc1ccc(NC(=O)c2cc(S(=O)(=O)NCCC3=CCCCC3)ccc2F)cc1	42%	-1%[59 µM]	-11%	-2%	-1%
CCOC(=O)/C=C1\SCC(=O)N1CC(=O)NC(C)c1ccccc1 (stereo not given)	36%	20%[59 µM]	-4%	0%	-1%
COc1ccc(C2=NC3(CCCCCC3)N(CC(=O)Nc3cccc(Cl)c3)C2=O)cc1	36%	-30%[59 µM]	-13%	-1%	-10%
NC(C(=O)N[C@@H]1C(=O)N2C(C(=O)O)=C(Cl)CS[C@H]12)c1ccccc1 (stereo not given in full)	·	2.4µM*!	·	·	·
COc1ccc(CNC(=O)CN2C(=O)NC(Cc3ccccc3)(c3ccccc3)C2=O)cc1OC (stereo not given)	32%	8.9µM*	-2%	4%	-10%
Cc1cc(C)c(S(=O)(=O)N2CCOC2CNC(=O)C(=O)NCCN(C)C)c(C)c1 (stereo not given)	18%	·	-4%	12%	2%
N#CC1=C(N)OC2=C(C(=O)CC(c3ccccc3)C2)C1c1ccc2c(c1)OCO2 (stereo not given)	2%	?	-23%	?	0%
COc1ccccc1C(=O)NC(=S)Nc1ccc(N2CCCC2)cc1	?	45µM*	?	1%	23%
SMILES	HP1b binding inh	G9a block	JMJD2A Tudor inh	BAZ2B inh	GLS inhibitor
O=C(CO/N=C/c1ccc(OC(F)F)cc1)N1CCc2ccccc21	22%	-1%[59 µM]	-10%	7%	-2%
Cc1nnc(C)n1/N=C/c1ccc(-c2ccccc2Cl)o1	-12%	50µM*	?	-12%	-7%
COc1ccc(OC)c(CNCCNC(=O)c2ccco2)c1	·	?	·	56µM*	·
CCc1nn(CCCC(=O)N2CCN(c3cccc(C)c3C)CC2)c(=O)c2cc3occc3n12	-15%[57 µM]	71µM*	-35%	?	0%
CCCCC/C=C\C/C=C\C/C=C\C/C=C\CCCC(=O)O[C@@H](CO)COC(=O)CCCCCCCCCCCCCCCCC	·	14%[59 µM]	·	·	·
CN(C)CCN(C(=O)c1ccc2ccccc2c1)c1nc2c(F)cccc2s1	1%	40µM*	?	-37%[57.1 µM]	-1%
Clc1cccc(N2CCN(CCCN3CCN(c4ccccc4)CC3)CC2)c1	-22%[57 µM]	·	?	·	18%
CCC(=O)Nc1ccc(N2CCN(S(C)(=O)=O)CC2)cc1	28%	-19%[59 µM]	-5%	11%	8%
COc1ccc(N2C(=O)/C(=C/c3cccnc3)NC2=S)cc1	34%	?	-12%	5%	-3%
Cc1cccc(NC2CNC(=O)NC2=O)c1 (stereo not given)	5%	·	-19%	·	20%
CN(C)CCCN(C(=O)c1ccc(S(=O)(=O)N(C)C)cc1)c1nc2cc3c(cc2s1)OCO3	11%	50µM*	-26%	?	4%
O=C(CN1C(=O)COc2ccc(S(=O)(=O)N3CCOCC3)cc21)N1CCN(c2ccccc2)CC1	68%	4%[59 µM]	-15%	17%	2%
COc1ccccc1-n1c(C)cc(/C=C2/C(=N)N3C(=NC2=O)SN=C3S(C)(=O)=O)c1C	10%	50µM*	-36%	·	2%
COc1ccc(NC(=O)CN2CCc3ccccc3C2)cc1	?	·	22µM*	·	11%
COc1ccccc1C(=O)NCCC(=O)N(C)CC(=O)Nc1ccc(N2CCOCC2)cc1	38%	45µM*	-6%	10%	26%
Cc1ccc2oc(Nc3nc(-c4ccccc4)cc(=O)[nH]3)nc2c1	12%	79µM*	?	?	-13%
O=S(=O)(Nc1nc2ccccc2nc1Nc1ccccc1Br)c1ccccc1	43%	2%[59 µM]	-7%	2%	-5%
Cc1ccc(S(=O)(=O)NC(=O)c2ccc(-c3ccc(-c4ccccc4)cc3)o2)c(C)c1	·	40µM*	·	?	·
NS(=O)(=O)c1ccc(N/N=C/C=C/c2ccccc2[N+](=O)[O-])cc1	?	32µM*	?	?	?
O=c1c(C(c2ccc(O)cc2)c2c(O)nc3n(c2=O)CCCS3)c(O)nc2n1CCCS2	20%	?	?	-39%	22%
CCOC(=O)N1CCC(N2Cc3cccc(C(=O)Nc4ccc(N(CC)CC)cc4C)c3C2=O)CC1	?	10µM*	25µM*	14µM*	24%
COCCn1c(C)cc(C(=O)CSc2cc(C)c3ccc(OC)cc3n2)c1C	-9%	71µM*	?	-37%	0%
CC(=O)c1ccc(N2CCN(c3ccc4cc(S(=O)(=O)N5CCC(C)CC5)ccc4n3)CC2)cc1	40%	18µM*	?	?	-20%

Compound activity as filed in PubChem.
